In PubChem BioAssay (EPA / NIEHS):
Inconclusive results are not listed. The source made the active and inactive calls. How the source made its calls, unless noted: active means hit-call score of the fitted dose curve at least 0.9, where 1 is the maximum; inconclusive means response in the unintended direction; inactive means score below 0.9.

Legend:
[1] = target: human CYP19A1, CYP19A1 (gene 1588) (UniProt P11511); assay: NVS_ADME_hCYP19A1: NovaScreen (NVS) CYP450-related Enzyme Activity (ADME) Assay for human CYP19A1 (AID 2283098);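 on AC50: potency for inhibitors seen as loss of fluorescent enzyme signal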
Summary of the method: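 Biochem, cell-free; recombinant enzyme + specific substrate; fluorescence intensity at 0.5 h post-dose; 10 uM duplicate primary, conc. series for actives; acetonitrile = negative control/baseline; positive and negative controls on every plate.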

[2] = BSK_SAg_Proliferation: Cell Proliferation Assessment in the BioMAP Diversity Plus: SAg Assay (AID 2283095; active means hit-call score of the fitted dose curve at least 0.9, where 1 is the maximum; inactive means score below 0.9); conditions: primary human HUVEC with PBMC
Summary of the method: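 Human umbilical vein endothelial cells co-cultured with PBMC; sulforhodamine B total-protein staining (0.1% SRB after 10% TCA fixation, absorbance 560 nm) at 96 h in sub-confluent culture. Fitted bidirectionally against DMSO.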

[3] = BSK_SAg_SRB: Viability Assessment in the BioMAP Diversity Plus: SAg Assay (AID 2283096; active means hit-call score of the fitted dose curve at least 0.9, where 1 is the maximum; inactive means score below 0.9;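 further: cells read one day after compound addition; hits may be either gain or loss of signal compared with DMSO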); conditions: primary human HUVEC with PBMC
Summary of the method: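 Total protein by sulforhodamine B staining, 24 h after dosing, in HUVEC–PBMC co-culture; DMSO-referenced bidirectional fitting.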

[4] = target: Cytochrome P450 2C19 (Homo sapiens) (UniProt P33261); assay: NVS_ADME_hCYP2C19: NovaScreen (NVS) CYP450-related Enzyme Activity (ADME) Assay for human CYP2C19 (AID 2283113);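 further: potency for inhibition seen as loss of fluorescent signal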
Summary of the method: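 Biochemical CYP2C19 inhibition screen: insect-cell recombinant protein plus fluorescent substrate, 1 h, fluorescence intensity. Acetonitrile defined baseline activity. Single 10 uM concentration in duplicate, with concentration-response follow-up for actives.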

[5] = target: human CYP1A1, CYP1A1 (gene 1543) (UniProt P04798); assay: NVS_ADME_hCYP1A1: NovaScreen (NVS) CYP450-related Enzyme Activity (ADME) Assay for human CYP1A1 (AID 2283100)
Summary of the method: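 Inhibition of recombinant CYP1A1 turnover was assessed fluorometrically in a biochemical format 1 h after compound exposure. Testing began at 10 uM in duplicate and progressed to concentration series reaching 20 uM, with on-plate positive and negative controls.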

[6] = target: human CYP2B6, CYP2B6 (gene 1555) (UniProt P20813); assay: NVS_ADME_hCYP2B6: NovaScreen (NVS) CYP450-related Enzyme Activity (ADME) Assay for human CYP2B6 (AID 2283101)
Summary of the method: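 Compounds were first screened in duplicate at 10 uM against recombinant enzyme, with the fluorescent product measured after 1 hour. Active compounds were retested over a concentration series. Loss of fluorescence versus acetonitrile control was scored as reduced enzyme activity.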

[7] = target: human CYP1A2, CYP1A2 (gene 1544) (UniProt P05177); assay: NVS_ADME_hCYP1A2: NovaScreen (NVS) CYP450-related Enzyme Activity (ADME) Assay for human CYP1A2 (AID 2283102);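 on AC50: potency for inhibition since loss of fluorescence marks reduced CYP1A2 activity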
Summary of the method: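 Inhibition scored as decrease in fluorescent product versus acetonitrile negative control. Enzyme: insect-cell recombinant human CYP1A2, substrate-specific, cell-free. Reading at 0.5 h; 10 uM duplicate initial screen with positive and negative controls on every plate.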

[8] = target: human CYP2D6, CYP2D6 (gene 1565) (UniProt P10635); assay: NVS_ADME_hCYP2D6: NovaScreen (NVS) CYP450-related Enzyme Activity (ADME) Assay for human CYP2D6 (AID 2283107)
Summary of the method: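 Biochemical fluorescence assay, insect-cell-derived enzyme. Read at 1 h; inhibition taken from loss of signal against acetonitrile. Screened at 10 uM in duplicate, with concentration series for actives.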

[9] = target: human CYP2C9, CYP2C9 (gene 1559) (UniProt P11712); assay: NVS_ADME_hCYP2C9: NovaScreen (NVS) CYP450-related Enzyme Activity (ADME) Assay for human CYP2C9 (AID 2283108)
Summary of the method: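 Fluorescence readout of CYP2C9 activity (SF9-expressed human enzyme) at 0.75 h. The primary screen used 10 uM in duplicate, with concentration-response follow-up for actives; acetonitrile was the negative control.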

[10] = target: Cytochrome P450 3A4 (Homo sapiens) (UniProt P08684); assay: NVS_ADME_hCYP3A4: NovaScreen (NVS) CYP450-related Enzyme Activity (ADME) Assay for human CYP3A4 (AID 2283110)
Summary of the method: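 Compounds were first screened in duplicate at 10 uM against recombinant CYP3A4 produced in insect cells, then actives were run in concentration series. Enzyme activity was measured by fluorescence after 0.33 hour, with acetonitrile as baseline.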

[11] = target: human CYP4F12, CYP4F12 (gene 66002) (UniProt Q9HCS2); assay: NVS_ADME_hCYP4F12: NovaScreen (NVS) CYP450-related Enzyme Activity (ADME) Assay for human CYP4F12 (AID 2283111)
Summary of the method: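 Cell-free fluorescence assay of recombinant human CYP4F12 activity on a specific substrate, read 0.5 h after dosing. Primary screen in duplicate at 10 uM, then concentration series for actives; loss of signal fitted against acetonitrile negative control.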

[12] = target: human CYP2A6, CYP2A6 (gene 1548) (UniProt P11509); assay: NVS_ADME_hCYP2A6: NovaScreen (NVS) CYP450-related Enzyme Activity (ADME) Assay for human CYP2A6 (AID 2283099)
Summary of the method: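 Loss of fluorescence signal relative to acetonitrile vehicle reported CYP2A6 inhibition in a cell-free system using insect-cell-derived enzyme. Readings were taken at 0.5 h; top concentration in follow-up dose series was 20 uM.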

[13] = target: rat CYP2A1, Cyp2a1 (gene 24894) (UniProt P11711); assay: NVS_ADME_rCYP2A1: NovaScreen (NVS) CYP450-related Enzyme Activity (ADME) Assay for rat CYP2A1 (AID 2283114; active means hit-call score of the fitted dose curve at least 0.9, where 1 is the maximum; inactive means score below 0.9)
Summary of the method: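 Recombinant rat CYP2A1, cell-free, fluorogenic substrate turnover read by fluorescence intensity 0.75 h after dosing. Primary screen at 10 uM in duplicate; actives rerun as concentration-response up to 20 uM; loss of signal versus acetonitrile control.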

[14] = target: rat CYP2C12, Cyp2c12 (gene 25011) (UniProt P11510); assay: NVS_ADME_rCYP2C12: NovaScreen (NVS) CYP450-related Enzyme Activity (ADME) Assay for rat CYP2C12 (AID 2283119)
Summary of the method: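 Cell-free recombinant rat CYP2C12 activity read by fluorescence 0.5 h after dosing; loss of signal versus acetonitrile control. Primary screen in duplicate at 10 uM; actives then run in concentration-response format.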

[15] = target: rat CYP2A2, Cyp2a2 (gene 24895) (UniProt P15149); assay: NVS_ADME_rCYP2A2: NovaScreen (NVS) CYP450-related Enzyme Activity (ADME) Assay for rat CYP2A2 (AID 2283116)
Summary of the method: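 Cell-free recombinant rat CYP2A2 activity with fluorogenic substrate, fluorescence read 0.2 h after dosing. Chemicals screened at 10 uM in duplicate, hits then run in concentration-response up to 20 uM; signal loss versus acetonitrile baseline.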

rat CYP2B1, gene 24300 = assay: NVS_ADME_rCYP2B1: NovaScreen (NVS) CYP450-related Enzyme Activity (ADME) Assay for rat CYP2B1 (AID 2283117)
Summary of the method: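 Recombinant rat CYP2B1 with fluorogenic substrate, read at 0.75 h. Primary screen in duplicate at 10 uM; compounds meeting threshold (e.g., 30% inhibition) re-run in concentration-response up to 20 uM. Fitted against acetonitrile control.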

[16] = target: rat CYP2C11, Cyp2c11 (gene 29277) (UniProt P08683); assay: NVS_ADME_rCYP2C11: NovaScreen (NVS) CYP450-related Enzyme Activity (ADME) Assay for rat CYP2C11 (AID 2283118)
Summary of the method: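 Cell-free recombinant rat enzyme with fluorescent substrate; readout 0.33 h after dosing, loss of signal versus acetonitrile control. Initial duplicate single-point at 10 uM; actives rerun in concentration series.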

human CYP1A1, CYP1A1 (gene 1543), sequence (P04798 whole entry, looked up): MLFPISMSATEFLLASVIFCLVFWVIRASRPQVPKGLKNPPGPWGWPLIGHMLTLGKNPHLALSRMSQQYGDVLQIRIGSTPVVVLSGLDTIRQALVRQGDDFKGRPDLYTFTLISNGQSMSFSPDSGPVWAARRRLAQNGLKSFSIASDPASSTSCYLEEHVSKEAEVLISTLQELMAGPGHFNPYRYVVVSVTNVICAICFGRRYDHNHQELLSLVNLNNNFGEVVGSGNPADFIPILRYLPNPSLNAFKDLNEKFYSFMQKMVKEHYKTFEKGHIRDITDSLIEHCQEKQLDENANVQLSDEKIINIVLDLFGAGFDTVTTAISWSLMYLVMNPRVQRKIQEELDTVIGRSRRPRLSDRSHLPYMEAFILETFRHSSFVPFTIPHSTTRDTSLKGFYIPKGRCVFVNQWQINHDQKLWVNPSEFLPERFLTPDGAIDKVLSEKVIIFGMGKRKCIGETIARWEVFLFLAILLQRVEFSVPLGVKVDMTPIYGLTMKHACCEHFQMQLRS
human CYP2C9, CYP2C9 (gene 1559), sequence (P11712 whole entry, looked up): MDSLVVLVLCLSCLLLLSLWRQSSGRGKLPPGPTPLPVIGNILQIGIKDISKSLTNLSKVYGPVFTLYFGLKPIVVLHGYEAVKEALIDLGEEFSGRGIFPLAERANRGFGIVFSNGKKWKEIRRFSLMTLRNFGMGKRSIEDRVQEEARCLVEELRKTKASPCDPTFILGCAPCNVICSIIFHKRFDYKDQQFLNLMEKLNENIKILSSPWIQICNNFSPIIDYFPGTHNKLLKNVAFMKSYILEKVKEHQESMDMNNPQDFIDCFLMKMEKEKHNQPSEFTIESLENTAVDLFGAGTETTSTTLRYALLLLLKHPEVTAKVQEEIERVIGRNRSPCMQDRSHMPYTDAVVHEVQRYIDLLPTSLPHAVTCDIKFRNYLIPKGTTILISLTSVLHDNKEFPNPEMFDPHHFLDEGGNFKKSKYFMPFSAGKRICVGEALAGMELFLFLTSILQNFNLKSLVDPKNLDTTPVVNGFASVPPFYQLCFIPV
human CYP2D6, CYP2D6 (gene 1565), sequence (P10635 whole entry, looked up): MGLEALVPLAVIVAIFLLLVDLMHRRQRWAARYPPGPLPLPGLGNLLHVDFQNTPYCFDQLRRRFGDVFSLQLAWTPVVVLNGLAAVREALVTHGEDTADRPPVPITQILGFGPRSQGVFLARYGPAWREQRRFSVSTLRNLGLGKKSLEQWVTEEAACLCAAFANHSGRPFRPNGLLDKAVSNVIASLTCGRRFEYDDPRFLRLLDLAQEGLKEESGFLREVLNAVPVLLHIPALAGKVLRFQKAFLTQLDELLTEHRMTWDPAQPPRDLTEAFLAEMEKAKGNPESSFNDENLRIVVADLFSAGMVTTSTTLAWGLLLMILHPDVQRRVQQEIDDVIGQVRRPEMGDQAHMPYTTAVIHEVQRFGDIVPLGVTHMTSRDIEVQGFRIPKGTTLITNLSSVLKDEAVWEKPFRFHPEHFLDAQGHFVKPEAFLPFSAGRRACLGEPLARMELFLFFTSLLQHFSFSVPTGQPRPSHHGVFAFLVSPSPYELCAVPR
human CYP1A2, CYP1A2 (gene 1544), sequence (P05177 whole entry, looked up): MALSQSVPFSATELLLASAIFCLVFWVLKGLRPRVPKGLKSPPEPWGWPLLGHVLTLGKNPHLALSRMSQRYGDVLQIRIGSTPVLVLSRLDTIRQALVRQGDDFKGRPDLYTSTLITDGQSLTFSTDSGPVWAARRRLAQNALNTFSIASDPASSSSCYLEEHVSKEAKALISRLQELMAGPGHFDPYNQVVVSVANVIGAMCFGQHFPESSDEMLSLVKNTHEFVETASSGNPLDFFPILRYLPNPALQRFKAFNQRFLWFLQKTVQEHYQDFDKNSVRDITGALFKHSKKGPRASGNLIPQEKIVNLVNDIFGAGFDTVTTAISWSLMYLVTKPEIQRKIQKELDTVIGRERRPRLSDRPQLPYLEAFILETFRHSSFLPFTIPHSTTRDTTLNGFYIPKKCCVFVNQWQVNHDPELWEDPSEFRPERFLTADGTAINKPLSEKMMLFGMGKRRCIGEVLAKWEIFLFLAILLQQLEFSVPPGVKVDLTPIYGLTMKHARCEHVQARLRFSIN
Cytochrome P450 3A4 (Homo sapiens), sequence (P08684 whole entry, looked up): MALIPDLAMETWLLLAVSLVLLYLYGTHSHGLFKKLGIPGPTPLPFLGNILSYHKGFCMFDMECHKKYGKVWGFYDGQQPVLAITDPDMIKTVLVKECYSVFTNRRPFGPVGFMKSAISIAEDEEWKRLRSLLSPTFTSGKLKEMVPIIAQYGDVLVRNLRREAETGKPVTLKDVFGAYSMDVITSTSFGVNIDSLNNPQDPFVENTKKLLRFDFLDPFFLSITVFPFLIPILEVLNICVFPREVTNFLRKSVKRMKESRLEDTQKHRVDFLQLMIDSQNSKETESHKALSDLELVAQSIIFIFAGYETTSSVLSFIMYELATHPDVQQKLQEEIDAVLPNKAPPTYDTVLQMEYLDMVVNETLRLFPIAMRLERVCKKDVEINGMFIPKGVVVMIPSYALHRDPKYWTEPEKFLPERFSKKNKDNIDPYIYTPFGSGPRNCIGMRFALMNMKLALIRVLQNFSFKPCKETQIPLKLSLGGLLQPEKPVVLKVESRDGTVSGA
human CYP19A1, CYP19A1 (gene 1588), sequence (P11511 whole entry, looked up): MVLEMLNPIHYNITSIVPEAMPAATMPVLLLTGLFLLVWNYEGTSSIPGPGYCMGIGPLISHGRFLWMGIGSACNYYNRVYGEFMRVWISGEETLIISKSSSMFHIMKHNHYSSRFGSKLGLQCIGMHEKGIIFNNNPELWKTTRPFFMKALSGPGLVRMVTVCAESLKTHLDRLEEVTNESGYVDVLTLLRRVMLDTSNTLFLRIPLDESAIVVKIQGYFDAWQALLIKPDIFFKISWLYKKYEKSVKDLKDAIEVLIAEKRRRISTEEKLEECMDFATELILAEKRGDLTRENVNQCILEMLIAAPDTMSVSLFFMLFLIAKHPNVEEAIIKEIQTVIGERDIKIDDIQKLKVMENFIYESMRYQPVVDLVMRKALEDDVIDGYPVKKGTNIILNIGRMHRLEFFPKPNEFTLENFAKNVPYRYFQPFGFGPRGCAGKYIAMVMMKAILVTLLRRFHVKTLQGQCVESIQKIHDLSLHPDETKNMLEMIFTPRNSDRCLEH
rat CYP2A1, Cyp2a1 (gene 24894), sequence (P11711 whole entry, looked up): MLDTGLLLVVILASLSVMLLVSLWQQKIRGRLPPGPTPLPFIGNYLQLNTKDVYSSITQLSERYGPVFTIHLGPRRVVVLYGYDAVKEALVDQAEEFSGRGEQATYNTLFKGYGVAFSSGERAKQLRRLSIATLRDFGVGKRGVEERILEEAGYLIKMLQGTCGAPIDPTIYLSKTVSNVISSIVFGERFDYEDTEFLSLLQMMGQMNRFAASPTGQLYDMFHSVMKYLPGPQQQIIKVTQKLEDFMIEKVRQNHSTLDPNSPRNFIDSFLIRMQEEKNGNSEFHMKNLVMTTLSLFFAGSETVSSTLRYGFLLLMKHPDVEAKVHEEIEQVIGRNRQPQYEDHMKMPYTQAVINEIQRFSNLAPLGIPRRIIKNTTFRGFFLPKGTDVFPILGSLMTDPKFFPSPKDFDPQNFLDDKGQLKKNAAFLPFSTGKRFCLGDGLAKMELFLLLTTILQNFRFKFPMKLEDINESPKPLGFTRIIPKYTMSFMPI
rat CYP2C12, Cyp2c12 (gene 25011), sequence (P11510 whole entry, looked up): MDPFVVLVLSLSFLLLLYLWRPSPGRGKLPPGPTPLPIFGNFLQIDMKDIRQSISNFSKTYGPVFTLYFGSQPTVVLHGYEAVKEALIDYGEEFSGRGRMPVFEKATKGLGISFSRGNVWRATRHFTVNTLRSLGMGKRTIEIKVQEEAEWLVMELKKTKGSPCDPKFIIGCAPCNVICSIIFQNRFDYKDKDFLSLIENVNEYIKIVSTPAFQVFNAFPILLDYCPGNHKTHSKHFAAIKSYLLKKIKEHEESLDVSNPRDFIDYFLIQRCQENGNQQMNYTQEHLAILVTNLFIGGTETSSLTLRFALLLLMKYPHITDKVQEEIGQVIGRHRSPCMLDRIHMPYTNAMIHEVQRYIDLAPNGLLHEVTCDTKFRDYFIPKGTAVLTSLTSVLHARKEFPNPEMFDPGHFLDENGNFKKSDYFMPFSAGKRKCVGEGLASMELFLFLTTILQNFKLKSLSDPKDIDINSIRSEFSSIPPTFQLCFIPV
human CYP2B6, CYP2B6 (gene 1555), sequence (P20813 whole entry, looked up): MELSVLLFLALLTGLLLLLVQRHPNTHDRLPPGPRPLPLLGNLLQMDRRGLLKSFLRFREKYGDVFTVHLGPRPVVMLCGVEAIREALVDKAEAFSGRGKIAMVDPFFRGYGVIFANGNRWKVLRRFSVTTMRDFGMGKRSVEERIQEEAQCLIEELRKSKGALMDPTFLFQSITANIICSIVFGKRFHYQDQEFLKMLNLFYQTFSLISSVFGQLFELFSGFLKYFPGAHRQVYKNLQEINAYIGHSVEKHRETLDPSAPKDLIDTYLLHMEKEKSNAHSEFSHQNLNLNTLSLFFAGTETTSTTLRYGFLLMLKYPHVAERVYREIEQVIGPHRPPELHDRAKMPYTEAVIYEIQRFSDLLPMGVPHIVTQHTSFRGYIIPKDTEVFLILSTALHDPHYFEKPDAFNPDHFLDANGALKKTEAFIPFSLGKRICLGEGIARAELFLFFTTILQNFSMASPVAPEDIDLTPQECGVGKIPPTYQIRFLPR
rat CYP2A2, Cyp2a2 (gene 24895), sequence (P15149 whole entry, looked up): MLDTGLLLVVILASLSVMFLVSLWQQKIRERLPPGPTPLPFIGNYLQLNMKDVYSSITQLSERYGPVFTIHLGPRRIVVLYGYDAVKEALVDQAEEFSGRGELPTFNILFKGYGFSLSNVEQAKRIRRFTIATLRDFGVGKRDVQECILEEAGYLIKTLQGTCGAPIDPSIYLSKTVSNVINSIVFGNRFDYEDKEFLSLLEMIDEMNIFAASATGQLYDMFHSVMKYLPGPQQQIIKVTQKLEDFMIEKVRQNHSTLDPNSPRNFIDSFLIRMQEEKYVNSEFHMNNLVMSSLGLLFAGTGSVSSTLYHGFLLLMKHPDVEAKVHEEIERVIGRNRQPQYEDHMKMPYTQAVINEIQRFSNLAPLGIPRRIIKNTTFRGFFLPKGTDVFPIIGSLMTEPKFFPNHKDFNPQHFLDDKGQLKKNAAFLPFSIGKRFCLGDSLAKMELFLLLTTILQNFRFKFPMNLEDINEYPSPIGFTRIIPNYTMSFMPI

O=C1C(Cl)=C(Cl)C(=O)c2ccccc21
AC50 [1]: 7.68 µM (active)

CCN1CCC2(CC1)COc1cc3c(cc12)N(C(=O)c1ccc(-c2ccc(-c4nnc(C)o4)cc2C)cc1)CC3
AC50 [2]: 6.95 µM (active) | AC50 [3]: 12.7 µM (active) | AC50 [4]: 2.84 µM (active)

CC(=O)[O][Hg][c]1ccccc1
AC50 [2]: 0.259 µM (active) | AC50 [3]: 1.63 µM (active) | AC50 [5]: 16 µM (active) | AC50 [6]: 6.73 µM (active) | AC50 [7]: 3.31 µM (active) | AC50 [8]: 4.16 µM (active) | AC50 [9]: 9.85 µM (active) | AC50 [10]: 1.28 µM (active) | AC50 [11]: 1.9 µM (active) | AC50 [4]: 1.04 µM (active)

CCCCCCCCc1ccc(O)cc1
AC50 [2]: 19.3 µM (active) | AC50 [3]: 38.2 µM (active) | outcome [12]: inactive

CCC[CH2][Sn]([Cl])([Cl])[Cl]
outcome [1]: inactive

CCOC(=O)Nc1cccc(OC(=O)Nc2ccccc2)c1
AC50 [7]: 11.4 µM (active) | AC50 [13]: 6.84 µM (active) | AC50 [14]: 10 µM (active)

CCCCCCCCC(=O)NCc1ccc(O)c(OC)c1
outcome [2]: inactive | outcome [3]: inactive | AC50 [8]: 3.45 µM (active) | AC50 [9]: 3.95 µM (active) | AC50 [4]: 1.66 µM (active)

CCNc1nc(NC(C)(C)C)nc(SC)n1
outcome [2]: inactive | outcome [3]: inactive

CC(C)(c1ccccc1)c1ccc(O)c(C(C)(C)c2ccccc2)c1
AC50 [2]: 6 µM (active) | AC50 [3]: 13 µM (active) | outcome [10]: inactive

CC1(C)CCC(Cc2ccc(Cl)cc2)C1(O)Cn1cncn1 (centres undefined)
outcome [5]: inactive | AC50 [9]: 0.419 µM (active) | AC50 [10]: 2.75 µM (active) | AC50 [4]: 0.304 µM (active) | AC50 [13]: 2.5 µM (active) | AC50 [15]: 0.0404 µM (active) | AC50 (rat CYP2B1, gene 24300): 0.385 µM (active) | AC50 [16]: 0.121 µM (active) | AC50 [14]: 5.15 µM (active)

ClC1(Cl)C2(Cl)C3(Cl)C4(Cl)C(Cl)(Cl)C5(Cl)C3(Cl)C1(Cl)C5(Cl)C24Cl (centres undefined)
outcome [2]: inactive | outcome [3]: inactive | outcome [5]: inactive

CCOP(=S)(OCC)SCSP(=S)(OCC)OCC
AC50 [2]: 20 µM (active) | outcome [3]: inactive | outcome [6]: inactive | outcome [7]: inactive | AC50 [4]: 4.36 µM (active)

COc1cc2c(cc1OC)[C@@]13CCN4CC5=CCO[C@H]6CC(=O)N2[C@H]1[C@H]6[C@H]5C[C@H]43
AC50 [8]: 5 µM (active)
